Screening results as filed in PubChem BioAssay.
Compounds with a hit are over-represented: about 6.8% of the library has one in this group of screens.
C diff HTS = C. difficile growth inhibitors, primary screen, HTS; Clostridium difficile clinical isolate growth, OD600, 24 h; stronger effect = lower value; growth activity, negative = inhibition, % at 16 µg/mL (by protocol); 0.25% of 86,000 active; AID 1259249, 2017;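 active means mean growth activity at or below -80% and every replicate also at or below -80%; inconclusive means mean at or below -80% but some replicate above -80%; inactive means mean growth activity above -80%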
T cruzi growth-1 = T. cruzi intracellular proliferation inhibitors, primary screen, cell-based, beta-gal Tulahuen parasites, NIH3T3 host, luminescence. T. cruzi beta-gal in NIH3T3, GalScreen luminescence, 90 h. inhibition, % at 8.34 µM. 5.9% of 77,000 active;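 active means mean inhibition above about 93%, with at least 55% of replicates each passing it, limit read from the data, passing the limit was not always enough; inconclusive means only one of those two conditions holds; inactive means neither condition holds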
Pf Dd2 inh = P. falciparum Dd2 growth inhibitors, primary screen, SYBR Green fluorescence, single dose replicates | 72 h; stronger effect = lower value | activity change, % at 10 µM | 2.3% of 94,000 active; in the data active means activity change below about -80%; inconclusive means no clear call, values can overlap the other calls
T cruzi growth-2 = T. cruzi intracellular proliferation inhibitors, confirmation, cell-based, NIH3T3 host, beta-gal parasite, luminescence, cherry-pick; shares compounds with T cruzi growth-1; T. cruzi beta-gal in NIH3T3, GalScreen luminescence, 90 h; inhibition, % at 8.35 µM; 72% of 5,600 active; AID 651739, 2012;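 active means mean replicate inhibition above about 95% and at least 55% of replicates individually reaching it, limit read from the data; inconclusive means only one of the two criteria is met; inactive means neither criterion is met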
T cruzi growth-3 = inhibitors of intracellular T. cruzi replication, confirmation, NIH3T3 host cells, beta-gal parasites, cherry-pick, set 2 | shares compounds with T cruzi growth-1 | inhibition, % at 2.09 µM | AID 651740, 2012 | 21% of 5,600 active | T. cruzi beta-gal in NIH3T3, GalScreen luminescence, 90 h;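 active means mean inhibition above about 95%, with at least 55% of replicates also reaching it, limit read from the data; inconclusive means meets just one of the two conditions; inactive means meets neither condition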
NIH3T3 tox = cytotoxicity in mouse NIH/3T3 fibroblasts, confirmation, cytotoxicity control for T. cruzi proliferation inhibitor project, cell-based, cherry-pick, single point; shares compounds with T cruzi growth-1; NIH/3T3 viability, CellTiter-Glo ATP luminescence, 90 h; cytotoxicity (signal decrease), % at 8.35 µM; 14% of 5,600 active;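 active means mean signal decrease across replicates above about 35% based on untreated-well scatter, with enough replicates individually passing, limit read from the data; inconclusive means no rule stated though some were filed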
3T3 cytotox 2 = NIH/3T3 fibroblast cytotoxicity, confirmation, cytotoxicity control, cell-based, cherry-pick, single point, set 2; shares compounds with T cruzi growth-1; inhibition, % at 24.9 µM; NIH/3T3 viability, CellTiter-Glo ATP luminescence, 90 h; 56% of 5,600 active;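 active means mean loss of cell viability signal at or above a set limit, and enough replicates individually reaching it; inconclusive means meets only the mean limit or only the replicate share; inactive means meets neither condition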
Of the large screens only hits and unclear results are named; the others gave an inactive call (follow-up assays come after a bar, where shown).

C[C@H]1CCCCO[C@H](CN(C)S(=O)(=O)c2ccc(F)cc2)[C@@H](C)CN([C@@H](C)CO)C(=O)c2cc(NS(=O)(=O)c3ccccc3)ccc2O1	none
O=C(C[C@@H]1C=C[C@@H](NC(=O)CCN2CCCCC2)[C@H](CO)O1)Nc1ccccc1	none (no result: T cruzi growth-1)
O=C(NC[C@@H]1CC[C@H]2[C@H](CN2Cc2ccccc2F)O1)C1CCCCC1	none (no result: T cruzi growth-1)
COc1cccc(S(=O)(=O)Nc2ccc3c(c2)[C@@H]2C[C@@H](CC(=O)N4CCCCC4)O[C@H](CO)[C@@H]2O3)c1	none (no result: C diff HTS)
Cc1ccccc1-c1ccc([C@@H]2[C@@H](CO)N3CCCCN(C(=O)Nc4cccc(F)c4)C[C@@H]23)cc1	none
Cc1ccc(S(=O)(=O)Nc2ccc3c(c2)C(=O)N([C@@H](C)CO)C[C@@H](C)[C@@H](CN(C)S(=O)(=O)c2cccs2)OCCCC[C@@H](C)O3)cc1	none (no result: T cruzi growth-1, Pf Dd2 inh)
C[C@@H]1CCCCO[C@@H](CN(C)Cc2ccc(Cl)c(Cl)c2)[C@H](C)CN([C@@H](C)CO)C(=O)c2cc(NC(=O)Nc3cccc4ccccc34)ccc2O1	T cruzi growth-1 125.5 | T cruzi growth-2 109.9 | T cruzi growth-3 112.0 | NIH3T3 tox inactive | 3T3 cytotox 2 inactive
C[C@H](CO)N1C[C@H](C)[C@H](CN(C)C(=O)Nc2cccc3ccccc23)OCCCC[C@H](C)Oc2ccc(NC(=O)Nc3ccc(C(F)(F)F)cc3)cc2C1=O	none
COCC#Cc1ccc([C@H]2[C@@H](CO)N3CCCCN(S(=O)(=O)c4cccc(OC)c4)C[C@@H]23)cc1	none
COc1ccc2c3c([nH]c2c1)[C@H](CO)NCC31CCN(C(=O)Cc2ccncc2)CC1	none (no result: C diff HTS, T cruzi growth-1)
C[C@H]1CCCCO[C@@H](CN(C)C(=O)Nc2ccc(C(F)(F)F)cc2)[C@@H](C)CN([C@@H](C)CO)C(=O)c2cc(NC(=O)c3ccccc3)ccc2O1	T cruzi growth-1 102, Pf Dd2 inh -84 | T cruzi growth-2 108 | T cruzi growth-3 113 | NIH3T3 tox inactive | 3T3 cytotox 2 inactive
O=C(NC1CCCCC1)N1CC(=O)N2[C@H](CO)[C@H](c3ccc(/C=C/c4ccccc4)cc3)[C@H]2C1	none (no result: T cruzi growth-1)
CC(C)C#Cc1ccc2c(c1)O[C@H](CN(C)C(=O)C1CCCCC1)[C@@H](C)CN([C@@H](C)CO)S2(=O)=O	T cruzi growth-1 inconclusive | T cruzi growth-2 95.3 | T cruzi growth-3 inactive | NIH3T3 tox inactive | 3T3 cytotox 2 106.1
CC(C)NC(=O)N(C)C[C@H]1Oc2ccc(NC(=O)CCCN(C)C)cc2CC(=O)N([C@@H](C)CO)C[C@@H]1C	none (no result: C diff HTS)
C[C@H](CO)N1C[C@H](C)[C@H](CN(C)Cc2ccc(Cl)c(Cl)c2)Oc2ccc(NC(=O)C3CCCCC3)cc2C1=O	none
C[C@@H]1CN([C@H](C)CO)S(=O)(=O)c2ccc(-c3ccncc3)cc2O[C@@H]1CN(C)C(=O)c1cccc(F)c1	T cruzi growth-1 104.3 | T cruzi growth-2 inactive | T cruzi growth-3 inactive | NIH3T3 tox inactive | 3T3 cytotox 2 55.2
COc1cccc(CNC(=O)C[C@H]2C=C[C@H](NC(=O)C3CC3)[C@H](CO)O2)c1	none (no result: T cruzi growth-1)
C[C@@H]1CCCCO[C@@H](CN(C)C(=O)NC2CCCCC2)[C@@H](C)CN([C@H](C)CO)C(=O)c2cc(NC(=O)Nc3ccc(F)cc3)ccc2O1	none
Cc1noc(C)c1S(=O)(=O)N(C)C[C@@H]1OCCCC[C@H](C)Oc2ccc(NC(=O)Nc3ccc(C(F)(F)F)cc3)cc2C(=O)N([C@H](C)CO)C[C@H]1C	none
CCC(=O)N(C)C[C@H]1Oc2cc(-c3ccccc3F)ccc2S(=O)(=O)N([C@@H](C)CO)C[C@@H]1C	none
O=C(c1ccccc1)N1C[C@H]2[C@@H](c3ccccc31)[C@@H](CO)N2Cc1cocn1	none
COc1ccc(NC(=O)Nc2ccc3c(c2)C(=O)N([C@H](C)CO)C[C@@H](C)[C@H](CN(C)Cc2ccc4c(c2)OCO4)OCCCC[C@H](C)O3)cc1	none
O=C(C[C@@H]1CC[C@@H]2[C@H](COC[C@@H](O)CN2Cc2cccc(C(F)(F)F)c2)O1)NCc1ccc(Cl)cc1	T cruzi growth-1 155.0 | T cruzi growth-2 inactive | T cruzi growth-3 inactive | NIH3T3 tox inactive | 3T3 cytotox 2 inconclusive
CN1CCN(C(=O)C[C@@H]2C[C@H]3c4cc(NC(=O)Nc5ccc(F)cc5)ccc4O[C@H]3[C@H](CO)O2)CC1	none
COCCN(C[C@@H]1N[C@@H](CO)[C@@H]1c1ccc(-c2cccc(F)c2)cc1)C(C)=O	T cruzi growth-1 104.6 | T cruzi growth-2 101.5 | T cruzi growth-3 inactive | NIH3T3 tox inactive | 3T3 cytotox 2 inactive
COc1cccc(NC(=O)N(C)C[C@H]2Oc3cc(/C=C/c4ccccc4)ccc3S(=O)(=O)N([C@@H](C)CO)C[C@H]2C)c1	none (no result: T cruzi growth-1)
C[C@@H]1CCCCO[C@@H](CN(C)CC2CC2)[C@H](C)CN([C@@H](C)CO)C(=O)c2cc(NC(=O)Nc3cccc4ccccc34)ccc2O1	none
C[C@@H]1CN([C@@H](C)CO)C(=O)c2cc(N(C)C)ccc2O[C@@H](C)CCCCO[C@@H]1CN(C)C(=O)NC1CCCCC1	T cruzi growth-1 103 | T cruzi growth-2 inactive | T cruzi growth-3 inactive | NIH3T3 tox inactive | 3T3 cytotox 2 inactive
CNC(=O)C[C@@H]1CC[C@@H]2[C@@H](COc3ccc(NS(=O)(=O)c4ccccc4C)cc3C(=O)N2C)O1	none
C[C@H]1CN([C@@H](C)CO)C(=O)Cc2cc(N(C)C)ccc2O[C@@H]1CN(C)Cc1ccc(Oc2ccccc2)cc1	T cruzi growth-1 115 | T cruzi growth-2 104 | T cruzi growth-3 inactive | NIH3T3 tox inactive | 3T3 cytotox 2 77
C[C@H](CO)N1C[C@H](C)[C@@H](CN(C)Cc2ccncc2)OCCCC[C@H](C)Oc2ccc(NS(=O)(=O)c3ccccc3)cc2C1=O	none
Cc1cccc(-c2ccc([C@@H]3[C@H](CO)N4CCCCN(C(=O)NC(C)C)C[C@@H]34)cc2)c1	T cruzi growth-1 104 | T cruzi growth-2 110 | T cruzi growth-3 inactive | NIH3T3 tox inactive | 3T3 cytotox 2 105
CC(C)C#Cc1ccc([C@@H]2[C@@H](CO)N(C(=O)C3CCC3)[C@H]2C#N)cc1	T cruzi growth-1 100 | T cruzi growth-2 100 | T cruzi growth-3 inactive | NIH3T3 tox inactive | 3T3 cytotox 2 31
C[C@@H]1CN([C@H](C)CO)C(=O)Cc2cc(NS(=O)(=O)c3ccc(Cl)cc3)ccc2O[C@H]1CN(C)Cc1ccccc1	T cruzi growth-1 100 | T cruzi growth-2 110 | T cruzi growth-3 103 | NIH3T3 tox inactive | 3T3 cytotox 2 inactive
Cc1cc(C(=O)Nc2cccc3c2O[C@H](CN(C)Cc2ccc(C(=O)Nc4ccccc4N)cc2)[C@H](C)CN([C@@H](C)CO)C3=O)n(C)n1	T cruzi growth-1 93, Pf Dd2 inh -82 | T cruzi growth-2 inactive | T cruzi growth-3 inactive | NIH3T3 tox 46 | 3T3 cytotox 2 91
COc1cccc(-c2ccc([C@H]3[C@@H](CO)N4CCCCN(Cc5cncnc5)C[C@@H]34)cc2)c1	none
